According to PubChem BioAssay AID1851 (National Center for Advancing Translational Sciences (NCATS), 2009):
Where “and” joins values, the source holds several entries; their conditions need not be identical. Equal values may be shown once. Among all 16,000 compounds or so, about 5,100 (32%) were called active. Inconclusive results (about 25%) are left out. Calls come from the whole dose curve; as a rule, active = well fitted curve in the direction sought with a large enough effect; inconclusive = small, poorly fitted or top-dose-only effect, or effect the other way; inactive = no such curve, though single readings can be large or run the other way. The list shows a part of the results.

molecular target: Cytochrome P450 3A4 (Homo sapiens) (UniProt P08684); assay: Cytochrome panel assay with activity outcomes; conditions: recombinant CYP, pro-luciferin dealkylation, luminescence, p450-cyp3a4; series mostly up to 57.1 µM; activity, negative = inhibition: at the top concentration
% is set by controls: 0 for no effect and ±100 for the full control effect.

Sequence of Cytochrome P450 3A4 (Homo sapiens) (P08684 whole entry, looked up): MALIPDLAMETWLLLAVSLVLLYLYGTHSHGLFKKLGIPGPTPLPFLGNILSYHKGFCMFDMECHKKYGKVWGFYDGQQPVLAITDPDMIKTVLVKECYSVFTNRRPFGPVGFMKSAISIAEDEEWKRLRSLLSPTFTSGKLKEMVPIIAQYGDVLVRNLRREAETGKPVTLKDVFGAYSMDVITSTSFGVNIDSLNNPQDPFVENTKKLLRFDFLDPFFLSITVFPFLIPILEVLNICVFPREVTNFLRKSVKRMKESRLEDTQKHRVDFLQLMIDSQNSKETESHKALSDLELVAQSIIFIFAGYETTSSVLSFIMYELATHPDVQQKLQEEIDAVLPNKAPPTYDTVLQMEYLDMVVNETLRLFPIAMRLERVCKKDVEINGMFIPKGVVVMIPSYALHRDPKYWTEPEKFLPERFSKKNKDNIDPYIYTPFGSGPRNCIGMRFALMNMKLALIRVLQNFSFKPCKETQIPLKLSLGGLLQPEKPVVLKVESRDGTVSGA

Row | SMILES | AC50 | activity, negative = inhibition
1 | CC(=O)Nc1cccc(C(=O)OCc2ccc(C(=O)Oc3ccc(Cl)cc3)cc2)c1 | – | -19.7% (inactive)
2 | CC1(O)CC(=O)N(c2ccccc2)O1 (configuration not stated) | – | 1.65% [at 2.29 µM] (inactive)
3 | Cc1sc(NC(=O)C2CCCCC2)c(C#N)c1-c1ccccc1 | 8.91 µM (active) | –
4 | Clc1ccccc1-c1nc(N2CCNCC2)c2ccccc2n1 | 25.1 µM (active) | –
5 | CC(=O)Nc1ccc(-c2nnc(SCC(=O)c3ccc4c(c3)Cc3ccccc3-4)n2C)cc1 | 12.6 µM (active) | –
6 | O=C(Nc1cc(Sc2ccccn2)cc([N+](=O)[O-])c1)c1ccc(Cl)cc1 | 7.94 µM (active) | –
7 | CCNC(=S)NNC(=O)Cc1ccccc1 | – | 7.45% (inactive)
8 | c1ccc(CNc2ccnc(-c3cccnc3)n2)cc1 | 0.631 µM (active) | –
9 | Cc1ccccc1-c1nc(-n2ccnc2)c2ccccc2n1 | 0.398 µM (active) | –
10 | CCc1cc2c(Sc3nc4ccccc4s3)ncnc2s1 | – | 6.04% [at 2.29 µM] (inactive)
11 | CC(C)[C@]1(Cl)CC[C@@H]2[C@]3(C)CCC[C@@](C)(C(=O)O)[C@H]3C[C@H](Cl)[C@@]2(Cl)[C@H]1Cl | – | -26.1% [at 11.4 µM] (inactive)
12 | O=C(NCc1cccs1)C1CCN(S(=O)(=O)c2cccc3nsnc23)CC1 | 12.6 µM (active) | –
13 | COc1cccc(C(=O)Nc2ccc(NC(=O)c3ccco3)cn2)c1 | – | -4.16% [at 2.29 µM] (inactive)
14 | Nc1nc(SCCc2ccccc2)c2[nH]cnc2n1 | 2.51 µM (active) | –
15 | O=C(COc1ccc([N+](=O)[O-])cc1)Nc1ccc(C(=O)NCc2cccnc2)cc1 | 12.6 µM (active) | –
16 | COc1c(O[C@H]2O[C@@H](CO)[C@@H](O)[C@@H](O)[C@@H]2O)cc2c(c1OC)-c1ccc(SC)c(=O)cc1[C@H](NC(C)=O)CC2 | – | -4.87% [at 25.6 µM] (inactive)
17 | COc1ccc(C(=O)N2CCC3(CCN(Cc4ccccc4OC)CC3)CC2)cc1 | – | -0.0167% (inactive)
18 | O=C(NC1CCCCCC1)c1cccs1 | 14.1 µM (active) | –
19 | Nc1ccc(N=Nc2c(S(=O)(=O)O)cc3ccccc3c2S(=O)(=O)O)cc1 | – | 5.34% [at 11.4 µM] (inactive)
20 | COc1ccc(C2c3c(ncn(CCN4CCOCC4)c3=N)Oc3ccc4ccccc4c32)cc1OC (configuration not stated) | 3.16 µM (active) | –
21 | O=C(Oc1ccc2ccccc2c1Br)N1CCCCCC1 | 14.1 µM (active) | –
22 | Cc1ccc(-c2csc(N/N=C/c3ccco3)n2)cc1 | – | -6.49% [at 2.29 µM] (inactive)

Row | SMILES | AC50 | activity, negative = inhibition
23 | CCN1C(=O)[C@@H]2[C@H]3C(=CC[C@@H]2C1=O)C1(OCCCO1)[C@H]1O[C@@H]1[C@H]3O | – | -21.4% [at 11.4 µM] (inactive)
24 | Cc1c(C)n(C)c2ccc(C(=O)Nc3cccc4ccccc34)cc12 | 14.1 µM (active) | –
25 | C[C@@H](c1ccccc1)N1C(=O)[C@H]2[C@@H]3[C@H](O)[C@H](O)CC(=O)[C@H]3CC[C@H]2C1=O | – | -24.3% [at 11.4 µM] (inactive) and -16.6% [at 11.4 µM] (inactive)
26 | COc1ccc(N2CCN(C(=N)/C(C(C)=O)=C(\C)O)CC2)cc1 | – | -4.11% [at 2.29 µM] (inactive)
27 | CCN1CCN(c2nc3ccccc3nc2C(C#N)C(=O)OC2CCCCC2)CC1 (configuration not stated) | 10 µM (active) | –
28 | COc1cccc(/C(O)=C2/C(=O)C(=O)N(c3cc(C)on3)C2c2cccs2)c1 (configuration not stated) | 28.2 µM (active) | –
29 | Nc1ccc2[nH]cc(CCC(=O)O)c2c1 | – | -1.6% [at 11.4 µM] (inactive)
30 | COc1ccc(-c2nc3cnc(OC)nc3n(Cc3cccc(OC)c3)c2=O)cc1 | 2.51 µM (active) | –
31 | Nc1nc(Cl)nc2c1ncn2[C@@H]1O[C@@H](COP(=O)(O)OP(=O)(O)OP(=O)(O)O)[C@@H](O)[C@H]1O | – | 5.19% (inactive)
32 | CCC/C=C(\CCC)C(NS(=O)(=O)c1cccc2cccnc12)c1ccc(C(=O)OC)cc1 (configuration not stated) | 5.01 µM (active) | –
33 | O=C1OCCC=C1[C@@H](O)CCc1ccccc1 | – | -19.7% [at 11.4 µM] (inactive)
34 | COc1ccc(C(=O)Nc2cccc(/C(C)=N/NC(=O)c3ccc([N+](=O)[O-])cc3)c2)cc1OC | – | -28.5% [at 2.29 µM] (inactive)
35 | Cc1ccc(C(C2C(=O)CC(C)(C)CC2=O)C2C(=O)CC(C)(C)CC2=O)s1 | – | -24% (inactive)
36 | CSc1nc(-c2ccc(C)cc2)nc(C(Cl)Cl)n1 | – | -4.04% (inactive)
37 | COc1cc(=O)n(C)c2c(OC[C@@H](O)C(C)(C)O)cccc12 | – | -13.8% [at 25.6 µM] (inactive)
38 | Cc1c(Nc2ncccc2C(=O)O)cccc1C(F)(F)F | – | -24.2% [at 25.6 µM] (inactive)
39 | O=C(CCc1nc2ccccc2c(=O)[nH]1)OCC(=O)N1CCN(S(=O)(=O)c2ccccc2)CC1 | 7.94 µM (active) | –
40 | CC(C)OCCCN1C(=O)c2ccccc2C1C(=O)NC1CCCCC1 (configuration not stated) | 12.6 µM (active) | –
41 | C1CCc2c(nc3nnnn3c2NC2CCCC2)C1 | – | -17.9% (inactive)
42 | COc1ccc2nccc(SCC(=O)O)c2c1 | – | -8.31% [at 11.4 µM] (inactive)
43 | CCN(CC)C(=O)CSc1nnc(-c2cc3ccccc3cc2O)n1CC | 7.94 µM (active) | –
44 | Cn1c(=O)c2[nH]c(/N=N\N3CCN(CCO)CC3)nc2n(C)c1=O | – | -17% [at 11.4 µM] (inactive)

Row | SMILES | AC50 | activity, negative = inhibition
45 | CC(C)CO/N=C1/C[C@@H](O)[C@@H](O)[C@@H]2[C@@H]3C(=O)N(Cc4ccccc4)C(=O)[C@H]3CC[C@@H]12 | – | -11.8% [at 11.4 µM] (inactive)
46 | Cc1nc(NS(=O)(=O)c2ccc(Br)cc2)c2c3c(sc2n1)CCC3 | 11.2 µM (active) | –
47 | CS(=O)c1ccccc1-c1nc(-c2cc(C(F)(F)F)cc(C(F)(F)F)c2)no1 (configuration not stated) | – | 15.3% [at 2.29 µM] (inactive)
48 | CCc1cccc2c(C=C(C#N)C#N)cn(CC(=O)N3CCCCC3)c12 | inactive | –
49 | Cc1ccc(NC(=O)Cn2nc([N+](=O)[O-])c(Br)c2C)cc1C | – | -24.1% [at 2.29 µM] (inactive)
50 | Cc1cccc(C(=O)NNC(=O)C(=O)NC(C)(C)C)c1 | – | -10.6% (inactive)
51 | COc1cccc(-c2cc(=O)c3ccccc3o2)c1N | 7.94 µM (active) | –
52 | C=CCn1c(C)cc(C(=O)CN2C(=O)c3ccccc3C2=O)c1C | 2.82 µM (active) | –
53 | COc1ccc(CCC(C)NC2C3CC4CC(C3)CC2C4)cc1 (configuration not stated) | – | -2.79% [at 2.29 µM] (inactive)
54 | CN(C)c1nc2c(c(=O)[nH]c(=O)n2C)n1Cc1ccccc1Br | – | -21% (inactive)
55 | c1ccc(CCSc2nccn2-c2ccccc2)cc1 | 14.1 µM (active) | –
56 | O=C(CSc1nnc(COc2ccccc2)n1-c1ccccc1)c1ccccc1 | 14.1 µM (active) | –
57 | Cc1occc1C(=O)NNC(=O)Cc1ccccc1 | – | -19.8% (inactive)
58 | O=C(c1ccco1)N1CCC2(CCN(Cc3ccncc3)CC2)CC1 | 12.6 µM (active) | –
59 | CC(=O)OC[C@@H]1O[C@@H](O/N=C2/C[C@@H](O)[C@@H](O)[C@@H]3[C@@H]4C(=O)N(c5cccc(Oc6ccccc6)c5)C(=O)[C@H]4CC[C@@H]23)[C@H](OC(C)=O)[C@H](OC(C)=O)[C@@H]1OC(C)=O | – | -35.5% [at 11.4 µM] (inactive)
60 | C=CC[C@@H]1C=C[C@H](O/N=C(\C)CCN2CCc3nc(-c4ccccc4)c(-c4ccccc4)cc3C2)[C@H](CO)O1 | 3.98 µM (active) | –
61 | CCCC[C@@H]1C[C@H]1C(NC(=O)c1cccs1)c1ccc(C(F)(F)F)cc1 (some centres not stated) | 3.16 µM (active) | –
62 | NS(=O)(=O)c1cc2c(cc1Cl)N[C@H](Cc1ccccc1)NS2(=O)=O | – | -18.4% [at 11.4 µM] (inactive)
63 | Cc1ccc(/C=N/NC(=O)Cn2nccc2C)o1 | – | -10.5% (inactive)
64 | COc1ccc(N2C(=O)CCC(C(=O)O)C2c2ccc(F)cc2)cc1 (configuration not stated) | – | 3.77% (inactive)
65 | O=C(CN1CCN(S(=O)(=O)c2ccc(Cl)cc2)CC1)Nc1ccc2c(c1)OCO2 | 1 µM (active) | –
66 | O=c1[nH]c2cc(Br)cnc2nc1/C=C(\O)c1ccc(F)cc1 | 5.01 µM (active) | –

Row | SMILES | AC50 | activity, negative = inhibition
67 | Cn1c(N)c(C(=O)CSc2ccc3c(c2)OCCO3)c(=O)n(C)c1=O | 5.62 µM (active) | –
68 | CC(C)C(NS(=O)(=O)c1cccs1)C(=O)NCCN1CCN(c2ccccc2)CC1 (configuration not stated) | 5.01 µM (active) | –
69 | O=C(O)/C(=C\c1ccc(O)cc1)c1cccc2ccccc12 | – | -2.12% [at 11.4 µM] (inactive)
70 | CCN(c1ccccc1)c1cc(NC)[n+](C)c(C)n1 | – | 4.33% (inactive)
71 | COc1ccc(NC(=O)NCCCN2CCCCC2C)cc1 (configuration not stated) | – | -9.37% (inactive)
72 | CCS(=O)(=O)N1CCC(C(=O)NCCCN2CCN(c3ccccc3F)CC2)CC1 | – | -9.39% (inactive)
73 | CCCCNC(=O)C1CC(=O)N(c2ccc(OC)cc2)C1c1ccc(OC)cc1 (configuration not stated) | – | 3.58% [at 2.29 µM] (inactive)
74 | NC(=O)c1ccccc1-c1nc(-n2ccnc2)c2ccccc2n1 | 3.98 µM (active) | –
75 | Cc1ccc(C(=O)NC(=S)NCC2CCCO2)cc1 (configuration not stated) | – | -7.78% [at 2.29 µM] (inactive)
76 | Nc1nc(SC/C=C\c2ccccc2)c2[nH]cnc2n1 | 2.51 µM (active) | –
77 | O=C(O)COC(=O)Cc1ccccc1Nc1c(Cl)cccc1Cl | – | -3.09% [at 25.6 µM] (inactive)
78 | COc1ccccc1-c1cc(NCc2cccnc2)ncn1 | 5.01 µM (active) | –
79 | COc1ccc(O[C@H]2C=C[C@@H](c3ccccc3)O[C@H]2COC(=O)CC/C(C)=N\OC[C@@H](O)[C@H]2O[C@H]3OC(C)(C)O[C@H]3[C@@H]2O)cc1 | 3.98 µM (active) | –
80 | Cc1cc(C)c(O)c(Cc2cccc(Cc3cc(C)cc(C)c3O)c2O)c1 | – | 6.11% [at 11.4 µM] (inactive)
81 | O=S(=O)(O)c1ccc2cc(N=Nc3cc(S(=O)(=O)O)c4cccnc4c3O)ccc2c1 | – | -6.99% [at 11.4 µM] (inactive)
82 | COc1ccccc1-c1cncnc1N(C)Cc1ccco1 | 1.26 µM (active) | –
83 | CS(=O)(=O)Nc1cccc(-c2nc(N3CCNCC3)c3ccccc3n2)c1 | – | -27.7% (inactive)
84 | Nc1ccc(S(=O)(=O)NCCS(=O)(=O)O)cc1 | – | -0.993% [at 11.4 µM] (inactive)
85 | NC[C@H]1O[C@H](n2cnc3c(N)ncnc32)C[C@@H]1O | – | -10.5% [at 11.4 µM] (inactive)
86 | Cc1cnn(-c2cc(N/N=C/c3ccccc3F)ncn2)c1 | – | -16.7% [at 2.29 µM] (inactive)
87 | CN(C)Cc1ccccc1-c1nc(NC2CC2)c2ccccc2n1 | 15.8 µM (active) | –
